In PubChem BioAssay (Tox21):
Records with an inconclusive call do not appear. The source made the active and inactive calls. Unless noted, calls come from the whole dose curve; as a rule, active = well fitted curve in the direction sought with a large enough effect in the repeat runs; inconclusive = weak or mixed curves; inactive = no such curve, though single readings can be large; an effect the other way counts as inactive or inconclusive.

Columns and labels:
[1] = qHTS RealTime-Glo MT Cell Viability Assay in HEK293 cells - 0 hour (AID 1224880); note: top concentration of the series differs between compounds; nearly all actives have a fitted effect of over 45% in size
Outline: (§1)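 Real-time viability in HEK293: signal arises when living cells convert a prosubstrate for NanoLuc in the medium, so luminescence tracks viable cell number. Compound (23 nL, DMSO) added 5 h post-seeding; kinetic reads at 0–40 h, 37 C.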

[2] = A CellTox Green Cytotoxicity Assay to monitor cytotoxicity in HEK293 cells - 32 hour (AID 1224881); note: nearly all actives have a fitted effect of over 40% in size
Outline: (§2)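 Cells (HEK293, 600/well) and dye reagent are dispensed together. After 5 h at 37 C, 23 nL compound is pinned in. Plates stay at 37 C for 40 h with fluorescence read at 0h, 8h, 16h, 24h, 32h and 40h.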

[3] = A CellTox Green Cytotoxicity Assay to monitor cytotoxicity in HepG2 cells - 0 hour (AID 1224882); note: nearly all actives have a fitted effect of over 35% in size
Outline: (§3)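 Cells and non-lytic dye reagent are dispensed together (600 HepG2 cells/well) and incubated 5 h before DMSO compound transfer. Kinetic fluorescence is then recorded in the same wells during 40 h at 37 C.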

[4] = A CellTox Green Cytotoxicity Assay to monitor cytotoxicity in HepG2 cells - 32 hour (AID 1224883); note: nearly all actives have a fitted effect of over 50% in size
Outline: as §3

[5] = A CellTox Green Cytotoxicity Assay to monitor cytotoxicity in HEK293 cells - 8 hour (AID 1224884); note: nearly all actives have a fitted effect of over 35% in size
Outline: as §2

[6] = qHTS RealTime-Glo MT Cell Viability Assay in HepG2 cells - 16 hour (AID 1224885); note: nearly all actives have a fitted effect of over 50% in size
Outline: (§4)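 HepG2 suspension premixed with RealTime-Glo reagents is plated at 600 cells per well and left 5 h at 37 C/5% CO2. Compounds in DMSO then go in, and bioluminescence reflecting viable cell number is recorded over 40 h.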

[7] = qHTS RealTime-Glo MT Cell Viability Assay in HEK293 cells - 24 hour (AID 1224886); note: top concentration of the series differs between compounds; nearly all actives have a fitted effect of over 50% in size
Outline: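 Reads taken at 0, 8, 16, 24, 32 and 40 h from the same wells. HEK293 cells (600/well) carried RealTime-Glo reagents from seeding, with compound added after a 5 h settle at 37 C.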

[8] = qHTS RealTime-Glo MT Cell Viability Assay in HEK293 cells - 8 hour (AID 1224887); note: top concentration of the series differs between compounds; nearly all actives have a fitted effect of over 50% in size
Outline: as §1

[9] = A CellTox Green Cytotoxicity Assay to monitor cytotoxicity in HEK293 cells - 16 hour (AID 1224888); note: nearly all actives have a fitted effect of over 35% in size
Outline: as §2

[10] = qHTS RealTime-Glo MT Cell Viability Assay in HepG2 cells - 0 hour (AID 1224889); note: nearly all actives have a fitted effect of over 50% in size
Outline: as §4

[11] = A CellTox Green Cytotoxicity Assay to monitor cytotoxicity in HepG2 cells - 8 hour (AID 1224890); note: nearly all actives have a fitted effect of over 45% in size
Outline: as §3

[12] = qHTS assay to identify small molecule antagonists of the estrogen receptor alpha (ER-alpha) signaling pathway using the BG1 cell line in the presence of 0.1 nM 17-beta-estradiol - cell viability counter screen (AID 1259241); note: nearly all actives have a fitted effect of over 40% in size
Outline: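 Cytotoxicity counter-screen: live-cell protease activity measured by fluorescence (30 min reagent step) in the same wells. Cells were VM7Luc4E2 with endogenous ER-alpha and ERE-driven luciferase, treated 22 hr at 37C alongside 0.1 nM 17beta-estradiol final.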

[13] = qHTS assay to identify small molecule antagonists of the androgen receptor (AR) signaling pathway using the MDA cell line in the presence of 0.5 nM R1881 - cell viability counter screen (AID 1259242); note: nearly all actives have a fitted effect of over 45% in size
Outline: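 Steps: plate MDA-kb2 cells, rest 5 hr at 37C without CO2; pin in compounds in DMSO; add R1881 to 0.5 nM final; incubate 16 hr; add CellTiter-Fluor, 30 min; read fluorescence.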

[14] = qHTS assay to identify small molecule HDAC inhibitors (AID 1259364);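 note: wild-type HCT-116 cells with endogenous class I/II HDAC activity; top concentration of the series differs between compounds; nearly all actives have a fitted effect of over 45% in size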
Outline: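 Cells (HCT-116, wild type) are seeded at 1,500 per well, incubated overnight, treated with compound in DMSO for 2 hr, then developed with HDAC-Glo I/II reagent for 30 min at room temperature.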

[15] = qHTS assay to identify small molecule HDAC inhibitors - cell viability counter screen (AID 1259365)
Outline: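 CellTiter-Glo luminescence (30 min, room temperature) reported viability after a 2 h compound exposure at 37 C. Cells: wild-type HCT-116, 1,500 per well, seeded the night before.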

[16] = qHTS assay to identify small molecule antagonists of the sonic hedgehog signaling (Shh) pathway - cell viability counter screen (AID 1259367); note: nearly all actives have a fitted effect of over 55% in size
Outline: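 Cytotoxicity was assessed in parallel with Shh reporter activity by measuring live-cell protease fluorescence (CellTiter-Fluor) in NIH/3T3 cells stably carrying Gli1-Luc, treated with compound under conditioned medium stimulation for 23 hr plus 1 hr reagent incubation.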

[17] = qHTS assay to identify small molecule agonists of the sonic hedgehog signaling (Shh) pathway - cell viability counter screen (AID 1259366); note: nearly all actives have a fitted effect of over 50% in size
Outline: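 Cytotoxicity counter screen: CellTiter-Fluor reagent added after 23 h compound exposure, then 1 h at 37C and fluorescence read. Cells were 3T3 Gli1-Luc, seeded 2,000 per well and dosed 4 h post-plating.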

[18] = biological target: Estrogen receptor (Homo sapiens) (UniProt P03372); assay: qHTS assay to identify small molecule antagonists of the estrogen receptor alpha (ER-alpha) signaling pathway using the BG1 cell line in the presence of 0.1 nM 17-beta-estradiol (AID 1259244); note: nearly all actives have a fitted effect of over 50% in size
Estrogen receptor (Homo sapiens), sequence (P03372 whole entry, looked up): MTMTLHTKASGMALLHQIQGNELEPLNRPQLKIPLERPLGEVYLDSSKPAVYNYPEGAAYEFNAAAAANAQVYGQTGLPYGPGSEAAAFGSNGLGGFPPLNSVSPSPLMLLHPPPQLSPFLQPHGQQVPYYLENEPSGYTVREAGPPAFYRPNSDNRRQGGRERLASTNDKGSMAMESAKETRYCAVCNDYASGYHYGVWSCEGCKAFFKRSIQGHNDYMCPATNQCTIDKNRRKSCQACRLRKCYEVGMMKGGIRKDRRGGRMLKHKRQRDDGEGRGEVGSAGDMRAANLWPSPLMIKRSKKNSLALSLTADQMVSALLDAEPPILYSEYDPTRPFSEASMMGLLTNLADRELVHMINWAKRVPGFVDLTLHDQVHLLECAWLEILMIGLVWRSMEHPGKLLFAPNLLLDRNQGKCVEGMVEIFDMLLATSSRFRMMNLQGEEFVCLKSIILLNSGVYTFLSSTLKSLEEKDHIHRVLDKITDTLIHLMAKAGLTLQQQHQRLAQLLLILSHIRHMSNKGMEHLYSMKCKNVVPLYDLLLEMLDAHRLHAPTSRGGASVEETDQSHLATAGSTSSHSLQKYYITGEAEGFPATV
Outline: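 Antagonist mode: compounds in DMSO are pinned onto VM7Luc4E2 reporter cells, 0.1 nM final 17beta-estradiol is added, and after 22 h at 37C luciferase luminescence is measured with ONE-Glo.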

[19] = qHTS assay to identify small molecule phospholipidosis (PLD) inducers (AID 1259344; active = well fitted curve in the direction sought with a large enough effect; an effect the other way counts as inactive or inconclusive)
Outline: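 Cells (HepG2, 900 per well) attach for 4 h, receive LipidTOX Red and compound together, incubate 24 h at 37 C, are fixed 30 min with paraformaldehyde/Hoechst, then imaged at one site per well.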
% is set by controls: 0 for no effect and ±100 for the full control effect.

CCCCN(CCO)CCO
inactive: outcome [1] | Potency [2] | Potency [3] | Potency [4] | Potency [5] | outcome [6] | Potency [7] | Potency [8] | Potency [9] | Potency [10] | Potency [11] | outcome [12] | outcome [13] | Potency [14] | outcome [15] | outcome [16]

CO[Si](OC)(OC)OC
inactive: outcome [1] | Potency [2] | Potency [3] | Potency [4] | Potency [5] | outcome [6] | Potency [7] | Potency [8] | Potency [9] | Potency [10] | Potency [11] | outcome [12] | outcome [13] | Potency [14] | outcome [15] | Potency [17] | outcome [16]

CC(C)N1C(=O)c2ccccc2C1=O
inactive: outcome [1] | Potency [2] | Potency [3] | Potency [4] | Potency [5] | outcome [6] | Potency [7] | Potency [8] | Potency [9] | Potency [10] | Potency [11] | outcome [12] | outcome [13] | Potency [14] | outcome [15] | Potency [17] | outcome [16]

NC(=S)Nc1cccc2ccccc12
inactive: activity change, negative = cytotoxicity [1] 29.3% [at 6.97 µM] | cytotoxicity increase [2] -1.04% [at 6.97 µM] | cytotoxicity [3] 5.93% [at 6.97 µM] | cytotoxicity increase [4] 0.974% [at 6.97 µM] | cytotoxicity increase [5] 15.1% [at 6.97 µM] | activity change, negative = cytotoxic [6] -0.289% [at 6.97 µM] | activity change, negative = cytotoxicity [7] 15.9% [at 6.97 µM] | activity change, negative = cytotoxicity [8] 11.2% [at 6.97 µM] | activity change [9] 0.057% [at 6.97 µM, active compounds read high] | activity change, negative = cytotoxicity [10] 6.18% [at 6.97 µM] | cytotoxicity increase [11] 0.879% [at 6.97 µM] | activity change, negative = cytotoxicity [12] 7.82% [at 8.39 µM] | viability change, negative = cytotoxic [13] 0.661% [at 8.39 µM] | activity change, negative = inhibition [14] 2.32% [at 8.39 µM] | activity change, negative = cytotoxicity [15] -1.1% [at 8.39 µM] | viability change, negative = cytotoxic [17] -0.646% [at 8.39 µM] | viability change, negative = cytotoxic [16] 0.784% [at 8.39 µM]

CC(C)=CC(=O)O
inactive: outcome [1] | Potency [2] | Potency [3] | Potency [4] | Potency [5] | outcome [6] | Potency [7] | Potency [8] | Potency [9] | Potency [10] | Potency [11] | outcome [12] | outcome [13] | outcome [18] | Potency [14] | outcome [15] | outcome [16]

CC(C)(C)C(=O)/C=C/c1ccc(Cl)cc1
inactive: outcome [1] | Potency [2] | Potency [3] | Potency [4] | Potency [5] | outcome [6] | Potency [7] | Potency [8] | Potency [9] | Potency [10] | Potency [11] | outcome [12] | outcome [13] | outcome [18] | Potency [17] | outcome [16]

CC(C)[N+](C)(C)CC(O)COc1cccc2ccccc12 (stereo not given)
inactive: outcome [1] | Potency [2] | Potency [3] | Potency [4] | Potency [5] | outcome [6] | Potency [7] | Potency [8] | Potency [9] | Potency [10] | Potency [11] | outcome [12] | outcome [13] | Potency [19] | Potency [14] | outcome [15] | Potency [17] | outcome [16]

CCO[Si](C)(OCC)OCC
inactive: outcome [1] | Potency [2] | Potency [3] | Potency [4] | Potency [5] | outcome [6] | Potency [7] | Potency [8] | Potency [9] | Potency [10] | Potency [11] | outcome [12] | outcome [13] | Potency [14] | outcome [15] | Potency [17] | outcome [16]

CC(C)(C)N(CCO)CCO
inactive: outcome [1] | Potency [2] | Potency [3] | Potency [4] | Potency [5] | outcome [6] | Potency [7] | Potency [8] | Potency [9] | Potency [10] | Potency [11] | outcome [12] | outcome [13] | outcome [18] | Potency [14] | outcome [15] | outcome [16]

CCCCCCCCCCCCCCCCCC(=O)OCCCCCCCCCCCCCC(C)C
inactive: outcome [1] | Potency [2] | Potency [3] | Potency [4] | Potency [5] | outcome [6] | Potency [7] | Potency [8] | Potency [9] | Potency [10] | Potency [11] | outcome [12] | outcome [13] | Potency [14] | outcome [15] | Potency [17] | outcome [16]

O=C(O)/C=C/c1ccc(Cn2ccnc2)cc1
inactive: outcome [1] | Potency [2] | Potency [3] | Potency [4] | Potency [5] | outcome [6] | Potency [7] | Potency [8] | Potency [9] | Potency [10] | Potency [11] | outcome [12] | outcome [13] | Potency [19] | Potency [14] | outcome [15] | Potency [17] | outcome [16]

CCC(C(=O)NC(N)=O)c1ccccc1 (stereo not given)
inactive: outcome [1] | Potency [2] | Potency [3] | Potency [4] | Potency [5] | outcome [6] | Potency [7] | Potency [8] | Potency [9] | Potency [10] | Potency [11] | outcome [12] | outcome [13] | Potency [19] | Potency [14] | outcome [15] | Potency [17] | outcome [16]

CCCc1ccccc1O
inactive: outcome [1] | Potency [2] | Potency [3] | Potency [4] | Potency [5] | outcome [6] | Potency [7] | Potency [8] | Potency [9] | Potency [10] | Potency [11] | outcome [12] | outcome [13] | Potency [14] | outcome [15] | Potency [17] | outcome [16]

CC(C)(C)OC(=O)N1C[C@@H](F)C[C@H]1C(=O)O
inactive: outcome [1] | Potency [2] | Potency [3] | Potency [4] | Potency [5] | outcome [6] | Potency [7] | Potency [8] | Potency [9] | Potency [10] | Potency [11] | outcome [12] | outcome [13] | outcome [18] | Potency [14] | outcome [15] | Potency [17] | outcome [16]
